In the library only some 3.7% were active in any assay of this set; here they are far more common.
BoNT A protease – BoNT/A light chain protease inhibitors, primary screen, biochemical, flow cytometry, MLPCN library; Botulinum neurotoxin type A light chain protease (Clostridium botulinum A str. ATCC 3502); multiplex microsphere protease substrate cleavage; inhibition, % at 10 µM; 0.17% of 360,000 active; AID 588499, 2011
BoNT-F LC inh – BoNT/F light chain protease inhibitors, primary screen, biochemical, flow cytometry, MLPCN library; Botulinum neurotoxin type F light chain protease (Clostridium botulinum); Multiplex microsphere protease cleavage assay; inhibition, % at 10 µM; 0.22% of 360,000 active; in the data active = inhibition above about 35%, passing the limit was not always enough; inconclusive = no clear call, values can overlap the other calls
MazEF act – activators of E. coli MazEF toxin-antitoxin RNase, primary screen, biochemical, fluorescence, uHTS | Endoribonuclease toxin MazF (Escherichia coli (strain K12)), P0AE70 | FAM/BHQ RNA-DNA oligo cleavage fluorescence, 5 h | activation, % at 20 µM | 0.32% of 350,000 active | AID 504720, 2011; in the data active = activation above about 50%
Autofluor counter – flagged as autofluorescent in microsphere protease counterscreen | compound autofluorescence counterscreen, microsphere flow cytometry; hits give high values | 3.1% of 360,000 active | fluorescence intensity (test concentration not listed); in the data active = fluorescence intensity above about 16000; inconclusive = no clear call, values can overlap the other calls
Anthrax LF prot – Bacillus anthracis LF protease inhibitors, primary screen, biochemical, multiplex microsphere, MLPCN library | Lethal factor (Bacillus anthracis), P15917 | multiplex microsphere protease cleavage assay | inhibition, % at 10 µM | 0.12% of 360,000 active
Of the large screens only hits and unclear results are named; the others gave an inactive call. Cut-off read from the data, not from the text of the source, unless noted: active = inhibition above about 30%; inconclusive = no clear call, values can overlap the other calls; inactive = below that.

CC1Cc2ccccc2N1C(=O)CN1C(=O)COc2ccccc21 (configuration not stated)	none
CSc1ccccc1NC(=O)Nc1cccc(Cl)c1C	none
NC(N)=Nc1ccc(C=C2C=Cc3ccccc32)cc1	none
C=CCNc1cc(C(F)(F)F)nc(-c2ccccn2)n1	Autofluor counter 19805
O=C(CN1C(=O)NC2(CCCCC2)C1=O)N1CCOCC1	none
COc1nnc(-c2ccc(N3CCCCC3)c(NC(C)=O)c2)c2ccccc12	BoNT A protease inconclusive, Autofluor counter 19145
COc1ccc(N=Cc2nc(-c3ccccc3)oc2OC(C)=O)cc1	BoNT-F LC inh inconclusive, Autofluor counter inconclusive
CC1(c2nnnn2-c2ccc3c(c2)OCCO3)CCC(=O)N1CCOc1ccccc1 (configuration not stated)	none (no result: MazEF act)
COc1cccc(NC(=O)Nc2ccccc2SC)c1	none
CC1(C)N=C(N)N=C(N)N1c1ccc(OCC(=O)N2CCOCC2)c(Cl)c1	none
CCN(CC)C(=O)C1CCCN(C/C=C/c2ccccc2[N+](=O)[O-])C1 (configuration not stated)	none
C=CCn1c(C)c(C=C2C(=O)NC(=O)NC2=O)c2ccccc21	BoNT A protease 33, BoNT-F LC inh inconclusive
Cc1oc(-c2ccc(Cl)cc2)cc1-c1nn2c(-c3ccoc3C)nnc2s1	Autofluor counter 23295
O=C1CCC[C@H]2c3[nH]c4ccccc4c3CCN12	none
CC(=O)Nc1nnc(SCc2cc(=O)c(OC(=O)c3ccccc3)co2)s1	none
CCc1cccc(NC(=O)C2CC2c2ccccc2)c1 (configuration not stated)	BoNT-F LC inh 36
Cc1ccc(NCc2nnc(SCC(=O)c3ccc4c(c3)OCCO4)o2)c(C)c1	MazEF act 52
Cc1cccc(C)c1-n1nnnc1SCSc1nnnn1-c1c(C)cccc1C	BoNT A protease inconclusive, Autofluor counter 21580
CN1CCN(S(=O)(=O)c2ccc(NC(=O)c3csc4ccccc34)cc2)CC1	BoNT A protease inconclusive, Autofluor counter 16528
COC(=O)c1sccc1-c1ccc(/C=N/OC(=O)c2ccccc2)o1	Autofluor counter 20465
COC(=O)c1[nH]c2ccccc2c1NS(=O)(=O)c1ccc(F)c(C)c1	Autofluor counter 16616
Oc1ccc2ccccc2c1/C=N/Nc1nnc(-c2ncc[nH]2)c2ccccc12	MazEF act 65
C(=N\n1cnnc1)/c1cccc(Oc2ccccc2)c1	Autofluor counter 22913
Cc1ccc(C)c2[nH]c(=O)c(CN(Cc3ccco3)S(=O)(=O)c3ccc4c(c3)OCCO4)cc12	Autofluor counter 22529
COc1ccc(CCCc2nnc(SCC(=O)Nc3cc(C)c(C)cc3Br)o2)cc1	Autofluor counter 21054
CCCCNC(=O)Nc1ccccc1CC	BoNT-F LC inh inconclusive
CN(C(=O)CN1CCC(NC(=O)C2CCCCC2)CC1)C1CCCCC1	Autofluor counter 23953
C[C@@H]1CN([C@@H](C)CO)C(=O)CCCn2cc(nn2)CO[C@H]1CN(C)S(=O)(=O)c1ccc2c(c1)OCCCO2	none
Cc1csc(NC(=O)CSc2nnc3ncccn23)n1	Autofluor counter 22164
O=C(Oc1ccc(-c2cn3c(n2)SCC3)cc1)c1ccccc1	Autofluor counter 20792
CC(NC(=O)Cc1cccs1)c1ccncc1 (configuration not stated)	Autofluor counter 24187
CC(C)CN1C(=O)NC(NC(=O)c2cccs2)(C(F)(F)F)C1=O (configuration not stated)	BoNT A protease inconclusive, Autofluor counter 21985
FC(F)(F)c1cc(Oc2ccc(Cl)cc2)nc(-c2ccccn2)n1	Autofluor counter 23289
Nc1[nH]c(C(=O)c2ccccc2)c(-c2ccccc2C(F)(F)F)c1C(=O)NCCc1c[nH]c2ccccc12	none (no result: MazEF act)
Cc1cc(C)c2c(=O)n(-c3ccccc3)[nH]c2n1	none
Cn1ncc2c(=O)[nH]c(N)nc21	none
CCCN(C)C1CN(Cc2cn(Cc3ccc(OC)cc3)nn2)S(=O)(=O)C1 (configuration not stated)	none (no result: MazEF act)
CCCCn1c(O)c(C(C)=NCc2ccc(F)cc2)c(=O)[nH]c1=O	Autofluor counter 23819
O=C(NCC1CCCO1)c1cccc(C(=O)NCC2CCCO2)c1 (configuration not stated)	BoNT-F LC inh inconclusive
CN(C)Cc1c(C(=O)N/N=C/c2ccncc2)nnn1-c1nonc1N	BoNT-F LC inh 42
Cc1ccc(N2CSC3=C(C#N)C(c4cccs4)CC(=O)N3C2)cc1 (configuration not stated)	none
COc1ccc(/C=N/Nc2nnc(-c3ncc[nH]3)c3ccccc23)cc1	Autofluor counter 21400
CCCn1c(=S)[nH]c2cc(C(=O)N3CCN(C(=O)OCC)CC3)ccc2c1=O	none
COC(=O)c1cccc(NC(=O)c2nn(C(C)C)c(=O)c3ccccc23)c1	BoNT A protease inconclusive, Autofluor counter 17352
CCOC(=O)C1CCCN(C(=O)c2cc3c(OC)c(OC)c(OC)cc3[nH]2)C1 (configuration not stated)	none
Cc1ccc(CSc2nnc(C(F)(F)F)n2Cc2ccc(F)cc2)cc1	none
COc1ccc(CC2(c3ccccc3)NC(=O)NC2=O)cc1 (configuration not stated)	none
CCOC(=O)CCc1c(C)nc2ncnn2c1C	BoNT A protease inconclusive, Autofluor counter 23382
O=c1ccn([C@@H]2O[C@H](CNS(=O)(=O)C3CC3)[C@@H](O)[C@H]2O)c(=O)[nH]1	none
CN1CCN(C(=O)c2ccc(-c3cccs3)s2)CC1	BoNT-F LC inh inconclusive
CC(C)C[C@H]1COc2cc(N(C)CCO)ccc2S(=O)(=O)N1	none (no result: MazEF act)
COc1ccc(C2=CCCC2)c(OC)c1	none
CC1CC(C)CN(CCCNC(=O)c2ccc(CNS(=O)(=O)c3ccc(F)cc3)cc2)C1 (configuration not stated)	none
COC(=O)c1ccc(NC(=O)CN2C(=O)C3C4C=CC(C4)C3C2=O)cc1 (configuration not stated)	Autofluor counter 17210
CCCOc1ccc(OCCNC2CCCC2)cc1	Autofluor counter 20118
c1ccc(-c2nc(-c3ccco3)cs2)nc1	Autofluor counter 22107
CN(C(=O)CSc1nnc(-c2ccco2)n1Cc1ccccc1)C1CCS(=O)(=O)C1 (configuration not stated)	none
O=C(NCCCn1ccnc1)c1ccccc1Br	none
CC1(C(=O)NS(=O)(=O)C2CC2)CCN(C(=O)COc2ccc(Cl)cc2Cl)C1 (configuration not stated)	none (no result: MazEF act)
CN(C)c1nc(N)c2nccnc2n1	none
CN(C)c1ccc(NC(=O)Nc2cccc(Cl)c2)cc1	Autofluor counter 19659

Compound activity from PubChem BioAssay.
